This is a sample that favours compounds with a hit; in the whole collection about 11% have one here.
PI5P4K alpha inh – qHTS for Inhibitors of phosphatidylinositol 5-phosphate 4-kinase (PI5P4K); Phosphatidylinositol 5-phosphate 4-kinase type-2 alpha (Homo sapiens), P48426; PI5P4Kalpha enzyme, ADP-Glo luminescence, 60 min; stronger effect = lower value; actives 1.2% (n = 330,000); max response, %; active = max response of -50% or lower; inconclusive = between -30% and -50%; inactive = -30% or higher; note: value at the top dose of about 77 µM; % is set by controls: 0 for no effect and ±100 for the full control effect
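ADP-Glo luminescence end-point read after a 60 min room-temperature kinase reaction of PI5P4Kalpha plus substrate, initiated with ATP at 5 microM final. Buffer: 0.038 M HEPES pH 7.4, EGTA, 0.1% CHAPS, 5% DMSO.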
L3MBTL1 inh – qHTS Assay for the Inhibitors of L3MBTL1; actives 0.66% (n = 230,000); Potency, µM (titrated, usually from 57.1 µM), for inactives: at the highest dose activity, negative = inhibition, most hits filed as inhibitors; AlphaScreen L3MBTL1–H3K9me1 peptide binding; Lethal(3)malignant brain tumor-like protein 1 (Homo sapiens), Q9Y468; note: potency is the fitted concentration of half-maximal effect; % is set by controls: 0 for no effect and ±100 for the full control effect; nearly all actives have a fitted effect of over 60% in size
Target sequence (Q9Y468 whole entry, looked up): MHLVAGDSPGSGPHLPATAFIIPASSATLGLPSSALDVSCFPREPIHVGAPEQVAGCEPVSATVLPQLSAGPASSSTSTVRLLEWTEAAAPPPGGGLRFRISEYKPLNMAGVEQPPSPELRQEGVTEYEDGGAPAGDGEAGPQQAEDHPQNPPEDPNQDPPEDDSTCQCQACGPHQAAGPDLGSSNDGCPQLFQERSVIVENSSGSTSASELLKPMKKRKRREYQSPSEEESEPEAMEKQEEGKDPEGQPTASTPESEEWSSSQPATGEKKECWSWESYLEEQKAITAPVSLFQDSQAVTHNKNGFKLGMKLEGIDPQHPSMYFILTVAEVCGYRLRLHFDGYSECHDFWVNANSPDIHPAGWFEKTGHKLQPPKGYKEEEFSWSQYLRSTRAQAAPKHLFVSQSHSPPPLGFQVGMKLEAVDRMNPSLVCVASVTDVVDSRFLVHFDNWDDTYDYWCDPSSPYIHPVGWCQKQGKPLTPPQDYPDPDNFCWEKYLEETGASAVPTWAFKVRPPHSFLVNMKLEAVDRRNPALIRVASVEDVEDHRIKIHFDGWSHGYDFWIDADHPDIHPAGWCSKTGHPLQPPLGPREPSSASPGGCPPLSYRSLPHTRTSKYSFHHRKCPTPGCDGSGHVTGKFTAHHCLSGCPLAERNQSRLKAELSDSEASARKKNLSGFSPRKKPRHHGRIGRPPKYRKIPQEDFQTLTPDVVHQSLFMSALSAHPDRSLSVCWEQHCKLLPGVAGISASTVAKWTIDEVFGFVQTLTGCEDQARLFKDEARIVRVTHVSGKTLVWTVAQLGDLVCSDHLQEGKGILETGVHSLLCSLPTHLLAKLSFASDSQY
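AlphaScreen assay: L3MBTL1 (50 nM final) was preincubated 30 min at room temperature with biotinylated H3(1-15)K9me1 peptide (75 nM final), then 30 min with library compounds; streptavidin donor and nickel chelate acceptor beads (10 ug/mL final) added, 30 min dark.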
JMJD2A Tudor – qHTS Assay for Inhibitors of JMJD2A-Tudor Domain; Lysine-specific demethylase 4A (Homo sapiens), O75164; AlphaScreen JMJD2A-Tudor / H3K4me3 peptide binding; Potency, µM (series often up to 114 µM), inactives show at the highest dose activity change, negative = inhibition, most hits filed as inhibitors; actives 4.4% (n = 390,000); note: potency is the fitted concentration of half-maximal effect; % is set by controls: 0 for no effect and ±100 for the full control effect; nearly all actives have a fitted effect of over 50% in size
BAZ2B block – qHTS Assay for Inhibitors of BAZ2B | Bromodomain adjacent to zinc finger domain protein 2B (Homo sapiens), Q9UIF8 | AlphaScreen BAZ2B-H3K14Ac peptide displacement | Potency, µM (top dose mostly 114 µM), for inactives: at the top dose activity change, negative = inhibition, hits mostly inhibitors | actives 4.4% (n = 360,000) | AID 504333, 2011; note: potency is the fitted concentration of half-maximal effect; % is set by controls: 0 for no effect and ±100 for the full control effect; nearly all actives have a fitted effect of over 60% in size
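BAZ2B 50 nM plus b-H3(5-23)K14Ac 50 nM, PBS pH 7.4/0.01% Tween-20, 30 min RT; compound added (max 110 uM), 30 min RT; streptavidin donor/Ni-chelate acceptor beads 10 ug/mL final, 20 min dark; AlphaScreen read.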
HP1b chromo inh – HTS for Inhibitors of HP1-beta Chromodomain Interactions with Methylated Histone Tails | Chromobox protein homolog 1 (Homo sapiens), P83916 | AlphaScreen HP1-beta / biotin-H3K9me3 peptide binding | Potency, µM (top dose mostly 114 µM), without a hit: at the highest dose activity change, negative = inhibition, actives largely listed as inhibitors | actives 0.56% (n = 390,000) | AID 540317, 2011; note: potency is the fitted concentration of half-maximal effect; nearly all actives have a fitted effect of over 70% in size
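Compound inhibition of the preformed complex between 50 nM HP1-beta and 50 nM biotinylated H3K9me3 peptide was read by AlphaScreen. Buffer was PBS pH 7.4 with 0.01% Tween-20. Incubations ran 30 min at room temperature, with 10 ug/mL donor/acceptor beads.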
G9a block – qHTS Assay for Inhibitors of Histone Lysine Methyltransferase G9a; AID 504332, 2011; G9a H3K9 monomethylation, AlphaScreen, 2 h; Potency, µM (doses to about 102 µM), without a hit: at the top dose activity, negative = inhibition, usual class: inhibitors; actives 8.8% (n = 350,000); note: potency is the fitted concentration of half-maximal effect; % is set by controls: 0 for no effect and ±100 for the full control effect; nearly all actives have a fitted effect of over 75% in size
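Step 1: enzyme (final 20 nM) with compound, 15 min RT. Step 2: substrate peptide 500 nM and SAM 20 uM, 2 h RT. Step 3: anti-H3K9me1 antibody and AlphaScreen beads, 10 min, then plate read.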
An asterisk follows results filed as active; u = inconclusive; x = not tested or not shown; ! = a repeat was not active; [ ] = another dose, or the depositor's remark. Unless noted, calls come from the whole dose curve; as a rule, active = well fitted inhibition curve with a large enough effect; inconclusive = small, poorly fitted or top-dose-only effect; inactive = no such curve, though single readings can be large or run the other way.

SMILES	PI5P4K alpha inh	L3MBTL1 inh	JMJD2A Tudor	BAZ2B block	HP1b chromo inh	G9a block
Cc1nc(SCc2nc3c(F)cccc3[nH]2)c2oc3ccccc3c2n1	x	10%	79µM*	x	29%	x
c1ccc(C2=Nc3ccccc3NC(c3ccccc3)C2)cc1 (stereo unspecified)	x	7%	0%	10%	21%	35µM*
Cc1cc(N=Cc2c(O)ccc3ccccc23)no1	x	-6%	28µM*	6%	-10%	1.1µM*
CC(C)Oc1ccc(CNC(=O)C2CCN(c3nc4ccccc4nc3C(F)(F)F)CC2)cc1	x	x	-6%	0%	31%	3%[59 µM]
COc1ccccc1-c1nnc2n(CCc3ccccc3)c(=O)c3ccccc3n12	x	x	-11%	-1%	38%	-6%[59 µM]
Cc1onc(-c2ccccc2)c1C(=O)NC(=S)NNC(=O)c1ccc(O)cc1	-20	34%	u	3%	-7%	4%[59 µM]
Cc1ccc2c(c1)cc(CN(Cc1cccs1)C(=O)c1ccco1)c1nnnn12	u	0%	28µM*	1%	u	10%[59 µM]
CCOC(=O)c1ccccc1NC(=O)CSc1nc2ncccc2[nH]1	x	x	-3%	2%	40%	1%[59 µM]
Cc1ccc(S(=O)(=O)NCCc2nnc3ccc(SCC(=O)Nc4ccc(OC(F)(F)F)cc4)nn23)cc1	x	x	-3%	-1%	33%	-3%[59 µM]
CN1C(=O)C2C(c3ccc(N(C)C)cc3)NN(Cc3ccccc3)C2C1=O (stereo unspecified)	-2	-13%[11.4 µM]	u	40µM*	u	u
O=C(O)c1ccccc1Sc1ccccc1S(=O)(=O)NC1CCCCC1	-5	7%	7%	-4%	25%	x
C/C(=N\NC(=O)c1cc(C2CC2)nc2ccccc12)c1ccc(O)cc1O	-5	x	-23%	3.5µM*	17%	-4%
Cc1ccc(C(=O)N2CCN(c3cccc(Cl)c3)CC2)cc1-n1c(C)nc2cccnc21	x	x	-7%	-21%	46%	u
COc1cccc(CNC(=O)N2CCc3c(sc4c3CCCC4)C2c2ccc(F)cc2)c1 (stereo unspecified)	x	x	-19%	-23%	-3%	-5%[59 µM]
N#Cc1ccc(C(C(=O)NC2CCCCC2)n2c(=O)c(-c3ccco3)nc3ccccc32)cc1 (stereo unspecified)	-75*	x	x	x	x	x
CCC(=O)Nc1sc2c(c1C(=O)Nc1ccc(Br)cc1)CCCCC2	x	x	u	-18%	22%	u
CC(=O)OC1=CN(Cc2ccccc2)S(=O)(=O)c2ccccc21	x	x	-11%	3%	20%	6%[59 µM]
CCCNC(=O)c1ccc(N2CCC3(CC2)CC(c2ccccc2)=NO3)c(NC(=O)Cc2ccc(F)cc2)c1	1	-5%	-32%	u	28%	50µM*
CCOC(=O)C1=C(CN2CCCCC2)NC(=O)NC1c1ccc(OC)cc1 (stereo unspecified)	x	x	-5%	-10%	2%	-22%[59 µM]
COc1cc(O)oc1C=Nc1ccc(Oc2ccccc2)cc1	-1	-14%	u	u	1%	45µM*
CC(C)(C)CNc1cc(N2CCOCC2)ccc1[N+](=O)[O-]	7	-30%	u	u	-17%	32µM*
COc1cccc(OCCCCCCN2CCOCC2)c1	9	x	-11%	-5%	32%	u
COc1cc2c(cc1NCc1ccc3c(c1)OCO3)oc1ccccc12	11	u	u	32µM*	u	u
COc1ccc(C(=O)NC(=S)NNC(=O)c2cccc(C)c2)cc1	-6	x	-32%	x	-16%	x
CCC(C(=O)Nc1cc(C)ccc1C)n1c(=O)c(C(F)(F)F)nc2ccccc21 (stereo unspecified)	x	x	-14%	-3%	22%	-5%[59 µM]
SMILES	PI5P4K alpha inh	L3MBTL1 inh	JMJD2A Tudor	BAZ2B block	HP1b chromo inh	G9a block
COc1ccc(/C=c2\s/c(=C\C(=O)C(C)(C)C)[nH]c2=O)cc1O	-72*	x	-27%	u	20%	x
CCCCCCNC(=O)N[C@@H](C(=O)NCCC[C@H]1CN2C(=NC[C@@H]2Cc2ccccc2)N1CCc1cccc(OC)c1)C(C)C	-83*	x	5µM*	25µM*	u	u
Cc1ccc(NC(=O)CSc2nc3nccnc3c(=O)n2CCc2c[nH]c3ccccc23)c(C)c1	x	x	6%	-16%	38%	2%[59 µM]
CCOc1ccc(C(=S)N2CCCC2)cc1OC	0	1%	-6%	-4%	22%	8%[59 µM]
COC(=O)c1sc2nc3c(cc2c1N)CCCC3	-2	11%	-4%	0%	69%	23%
CC(=O)Nc1ccc(N2C(=O)CC(Sc3nc4ccccc4s3)C2=O)cc1 (stereo unspecified)	3	-1%	-17%	-32%	35%	28µM*
Cc1cc(NC(=S)Nc2ccc(C)c(Cl)c2)n[nH]1	-19	-19%	u	u	-14%	1.3µM*
CC(C)c1nc(-c2ccccc2)c(-c2ccccc2)[nH]1	3	x	-5%	1%	6%	21%
Cc1ccccc1-n1c2nc(=O)[nH]c(=O)c-2cc2c(Cl)cccc21	x	x	-12%	-2%	38%	10%[59 µM]
Cc1cccc(NC(=O)C(NS(=O)(=O)c2ccc3c(c2)CCC(=O)N3)c2ccccc2)n1 (stereo unspecified)	x	2%	u	1%	25%	22µM*
Cc1cc(C)c2oc(C(=O)Nc3sc4c(c3C(=O)NCc3ccco3)CCCC4)cc(=O)c2c1	x	x	-12%	-3%	23%	-21%[59 µM]
CCOC(=O)c1cc2occc2n1CC(=O)Nc1ccc(OC)cc1OC	x	-8%	u	u	-7%	40µM*
O=C(CN1CCN(c2ccc(F)cc2)CC1)Nc1ccc2c(c1)OCCO2	-10	x	-24%	-8%	-13%	14%
COc1ccc(NCC(=O)N/N=C(\C)c2cc3ccccc3o2)cc1	6	u	u	35µM*	-18%	16µM*
CCn1c(C)c(C)c2cc(C(=O)N3CCc4ccccc4C3)ccc21	1	x	40µM*	22µM*	u	45µM*
COc1ccccc1CCNC(=O)Cc1ccc(NC(=O)N2CCSc3ncccc32)cc1	x	x	-18%	-16%	-10%	u
COc1cccc(CN(C(=O)COc2ccc(Cl)c(C)c2)C2CCS(=O)(=O)C2)c1 (stereo unspecified)	x	x	-17%	-11%	25%	-1%[59 µM]
O=[N+]([O-])c1ccc(-c2nc(-c3ccc(F)cc3)c(-c3ccncc3)[nH]2)cc1	x	x	x	x	x	35µM*
COCCN1Cc2cccc(C(=O)N3CCN(c4cc(C)ccc4C)CC3)c2C1=O	-11	x	-29%	6%	26%	45µM*
c1ccc(CCc2nn3c(-c4ccncc4)nnc3s2)cc1	x	-9%	-10%	5%	-22%	u
COc1ccc(-c2csc3ncnc(N4CCN(c5ccccc5)CC4)c23)cc1	1	-14%	u	u	-7%	71µM*
COc1ccc(/C=C(/C#N)C(=O)Nc2cccc([N+](=O)[O-])c2)cc1C(=O)O	3	-13%	-25%	u	-18%	45µM*

Source: PubChem
